CHO-K1 Ca ag = counter-screen for M1 agonists: effect in parental CHO-K1 cells. activation, % at 3 µM. AID 602248. Fluo-8 calcium fluorescence; scaled to maximal ATP response, vehicle zero. 360,000 tested, 0.48% active; in the data active means activation above about 15%;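 further: untransfected CHO-K1 host cells lacking M1 receptor as counterscreen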
M1 PAM parental = counter-screen for M1 PAMs: effect in parental CHO-K1 cells; ATP EC20, Fluo-8 calcium fluorescence; 0% at ATP EC20, 100% at ATP max; activation, % at 3 µM; 360,000 tested, 0.02% active; AID 602247;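 active means activation above the run cutoff, the mean activation of all test compounds plus 3 SD, cut at about 40% in these data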;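 further: peak over basal fluorescence ratio in a 140 s read after ATP addition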
CHO-K1 Ca antag = counter-screen for M1 antagonists: effect in parental CHO-K1 cells; ATP-induced calcium, Fluo-8 fluorescence; inhibition, % at 3 µM; 360,000 tested, 0.6% active; AID 602250;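 active means inhibition above a per-plate cutoff, the plate's mean sample inhibition plus 3 SD, cut at about 24% in these data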;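 further: 0% = DMSO plus EC80 ATP and 100% = DMSO alone without ATP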
M1 PAM = potentiates human M1 receptor response to acetylcholine; P11229; CHO-K1 hM1, Fluo-8 calcium fluorescence, ACh EC20; 0% = ACh EC20, 100% = maximal ACh; activation, % at 3 µM; 360,000 tested, 0.088% active; AID 588819; in the data active means activation above about 19%, passing the limit was not always enough
Target sequence (P11229 whole entry, looked up): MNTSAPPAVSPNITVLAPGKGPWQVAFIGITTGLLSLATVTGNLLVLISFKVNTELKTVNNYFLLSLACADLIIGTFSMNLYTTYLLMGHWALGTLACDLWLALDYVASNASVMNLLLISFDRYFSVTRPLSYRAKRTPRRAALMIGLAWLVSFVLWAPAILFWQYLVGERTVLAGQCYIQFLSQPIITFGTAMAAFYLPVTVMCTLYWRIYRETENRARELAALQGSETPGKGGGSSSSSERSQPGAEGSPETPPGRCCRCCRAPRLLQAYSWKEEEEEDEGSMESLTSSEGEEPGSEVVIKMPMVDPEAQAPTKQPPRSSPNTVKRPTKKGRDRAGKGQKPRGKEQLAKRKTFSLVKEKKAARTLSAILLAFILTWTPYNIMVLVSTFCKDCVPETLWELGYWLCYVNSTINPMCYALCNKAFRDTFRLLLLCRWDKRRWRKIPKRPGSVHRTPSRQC
CHRM1 agonist = activates human CHRM1 receptor. AID 588814. activation, % at 3 µM. 360,000 tested, 0.33% active. P11229. CHO-K1 hM1, Fluo-8 calcium fluorescence, agonist mode; 0% DMSO, 100% acetylcholine EC100;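 active means activation above the run's mean compound activation plus 3 SD, cut at about 16% in these data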;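 further: peak over basal fluorescence ratio within a 140 s kinetic read after compound addition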
CHRM1 antagonist = blocks human M1 muscarinic receptor; 360,000 tested, 1.3% active; P11229; inhibition, % at 3 µM; CHO-K1 hM1, Fluo-8 calcium fluorescence, ACh EC80 antagonist;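 active means percent inhibition above its own plate's cutoff, namely the mean of that plate's compound wells plus 3 SD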;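 further: peak over basal fluorescence ratio during 140 s after agonist addition; 0% = ACh EC80 plus DMSO and 100% = DMSO alone without agonist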
Starred values were filed as active, the others as inactive. Shown are actives, neighbours in structure and some others; about 2.4% of the full set was active somewhere.

SMILES	CHO-K1 Ca ag	M1 PAM parental	CHO-K1 Ca antag	M1 PAM	CHRM1 agonist	CHRM1 antagonist
CC1=CC(C)C2(CO)COC(c3cccnc3)C1C2C (configuration not stated)	1	-11	28*	11	-1	1
CCN1C(=O)[C@H]2[C@@H](c3ccc(C)cc3)N[C@]3(CCCN(Cc4ccc(F)cc4)C3=O)[C@H]2C1=O	-1	-12	25*	-1	-5	-9
CC(=O)Nc1ccc(C(=O)OCCCOC(=O)c2ccc(NC(C)=O)cc2)cc1	3	14	2	6	-2	-11
COC(=O)c1sc(NC(=O)CSc2nnnn2C)nc1C	1	19	-18	11	-2	-16
CCCOc1ccc(NC(=O)C(=O)NCCCn2ccnc2)cc1	0	10	-5	-4	-13	-1
COC(=O)CNC(=S)NC(=O)c1ccc(C(C)(C)C)cc1	0	7	-6	-24	-7	72*
COc1ccc(/C(C)=N/NC(=O)c2ccc(CSc3cccc4cccnc34)cc2)cc1OC	1	12	-15	3	51*	1
O=C1c2ccccc2-c2onc3ccc(NCc4ccco4)c1c23	19*	-10	45*	-13	36*	44*
Cc1cccc(N2CCN(S(=O)(=O)c3ccc4c(c3)CCN4C(=O)CCC(=O)O)CC2)c1C	1	-3	3	5	-3	-9
CCN(CC)S(=O)(=O)c1cc(NC(=O)NCCCl)ccc1C	0	7	-8	3	-3	2
CCN=C(Nc1cccc(F)c1)SC1CC(=O)N(c2ccc(OC)cc2)C1=O (configuration not stated)	8	2	-2	-16	-4	21
CC(C(=O)c1ccc(-c2ccccc2)cc1)[n+]1cccc(NC(=O)c2ccccc2)c1 (configuration not stated)	1	22	-16	-25	-9	50*
O=C(NCCc1ccccc1)c1cc(-c2ccccc2)c(N2CCOCC2)s1	0	1	-13	11	9	-1
O=C(Nc1ccccc1Cl)N1CCN(c2ccc3nnc(-c4ccc(F)cc4)n3n2)CC1	0	7	-16	-2	-13	-3
CC1CCC(C(C)C)C(OCC[N+](C)(C)C)C1 (configuration not stated)	1	-9	-4	-22	-10	100*
COc1cccc(NC(=O)CN(C)C(=O)c2cc(-c3ccc(F)cc3)nc3ccccc23)c1	8	1	10	-6	0	27*
O=C(c1ccc(=O)oc1)N1CCN(C(c2ccccc2)c2ccccc2)CC1	1	13	-13	-33	-12	77*
CCOC(=O)N1CCC(NC(=O)c2cccs2)CC1	1	18	-11	1	-3	-14
CC(=O)c1c(C)[nH]c(C(=O)COc2cc(C)ccc2C(C)C)c1C	8	-2	24	-10	1	36*
CCC(=O)N1CCc2cc(S(=O)(=O)CCC(=O)Nc3ccc(F)c(F)c3)ccc21	0	-8	35*	-4	-2	11
C=CCC1c2cccc(C(=O)OC)c2C(=O)N1c1ccccc1 (configuration not stated)	0	-8	24*	0	-2	10
Cc1ccccc1C(=O)OC1CCCN(C)C1 (configuration not stated)	0	3	1	-11	-9	11
Cc1ccc(-n2cc(-c3ccccc3)c3c(N4CCN(C)CC4)ncnc32)cc1	4	5	-1	11	-3	-10
O=C(NCCCN1CCCC1)c1ccc2c(c1)N(Cc1ccccc1)CCS2	0	-7	-1	-8	-7	-5
CCN1CCN(c2ncc(C(=O)Nc3c(F)cc(F)cc3Br)c3ccccc23)CC1	2	20	-8	-18	-4	28
SMILES	CHO-K1 Ca ag	M1 PAM parental	CHO-K1 Ca antag	M1 PAM	CHRM1 agonist	CHRM1 antagonist
COc1ccc(NS(=O)(=O)c2ccc(C(=O)NCC3(N4CCOCC4)CCCCC3)cc2)cc1	15*	17	-12	4	15	-7
Cc1cccc2sc(N(CCCN(C)C)C(=O)c3ccco3)nc12	3	-4	-7	-16	14	76*
Cc1ccc(SCC(=O)OC(C)C(=O)N2CCc3ccccc32)cc1 (configuration not stated)	-1	-9	0	11	1	-18
O=C(Nc1cccc(-c2ccc3nncn3n2)c1)c1ccco1	0	-14	6	9	-2	-13
CCC[N+]1(CC#CCC(c2ccccc2)c2ccccc2)CCCCC1	0	4	-7	-27	-7	63*
CC(=O)C1=C(O)C(=O)N(c2cc(C(C)(C)C)on2)C1c1ccc(Br)cc1 (configuration not stated)	0	18	-4	9	1	-8
CC(CCc1ccccc1)NC(=O)CNc1cccc([N+](=O)[O-])c1 (configuration not stated)	15*	2	-10	-5	2	0
S=c1nc(-c2ccccc2)c(-c2ccccc2)n[nH]1	1	3	-17	12	-5	-20
CC(=O)c1cccc(NC(=O)CSc2nc(C3CC3)nc3ccccc23)c1	4	-5	-6	-6	-1	9
Cc1ccc(C(=O)C2CCN(CC(=O)Nc3ccccc3C)CC2)cc1	1	14	8	5	-7	-2
CC(/C=N/NC(=O)CCn1nnc2ccccc21)=C\c1ccccc1	1	2	-3	2	-5	2
CCN1CCN(c2ccc(NC(=O)c3cc4ccccc4cc3OC)cc2C)CC1	4	22	-28	-22	-5	99*
C[C@H](CO)N1C[C@H](C)[C@@H](CN(C)S(=O)(=O)c2cccs2)Oc2ccc(NC(=O)NC3CCCCC3)cc2C1=O	0	13	-8	-33	-11	44*
CCOC(=O)N1CCC(=NNC(=O)NC2CCCCC2)CC1	2	25	-10	8	0	-12
CC1(C)CC(=O)C2=C(C1)N=C1SCCC(=O)N1C2c1ccccc1 (configuration not stated)	0	0	-11	-15	-8	36*
COc1ccc(CN2CCCC(C(=O)c3ccc(Cl)cc3)C2)cc1Cn1cccn1 (configuration not stated)	5	-10	-5	-26	-8	58*
Cc1ccc2nc(SCC(=O)NCc3ccc4c(c3)OCO4)nc(=O)n2c1	8	-26	26*	4	-4	3
C(=C\c1ccccc1)/CN1CCN(C(c2ccccc2)c2nnnn2C2CCCC2)CC1 (configuration not stated)	2	17	-25	-23	-5	54*
CC(C)OCCCNC(=O)c1ccc2c(c1)ncn2C1CCCC1	1	20	-3	11	0	-10

Bioassay records (PubChem BioAssay)
